Measured values as given in the supplement of paper PMC12494721.
Where a name gives a salt, the structure may show the parent alone.

Legend:
Conditions in all cases: incubation time: 27 h, anaerobic, 37 °C;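 for the amine columns active = adjusted P below 0.05 in both replicates with a change the same way and a mean fold change under 0.8 or over 1.25; inactive = the rest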
[1] = tested on: Clostridium sporogenes DSM 1664; assay: growth (OD595) fold change vs plate DMSO controls (fold change (ratio)); higher = more growth
Outline: (§1)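 Each value is the mean of 2 biological replicates, and fold changes above 1.5 were set to NA. The underlying readings were taken at 595 nm from shaken anaerobic mGAM cultures in 96-well plates after 27 h at 37 °C. They were blank-subtracted, corrected for compound background using 20 µM compound solutions in water, and converted to OD with a calibration factor of 5. Growth is the fold change relative to the median of the plate DMSO controls.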

Escherichia coli IAI1 [2] = assay: as above
Outline: as §1

[3] = tested on: Klebsiella aerogenes DSM 30053; assay: as above
Outline: as §1

[4] = tested on: Ruminococcus gnavus DSM 108212; assay: as above
Outline: as §1

[5] = tested on: Klebsiella aerogenes DSM 30053; assay: fold change of Histamine concentration vs plate DMSO controls (fold change (ratio)); higher = more amine produced, active = hit call of the paper (significant change in both replicates, either direction)
Outline: (§2)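 Using LC–triple-quadrupole MS with dynamic MRM, amines were quantified against external calibration curves and corrected for drift within each batch. Samples were whole anaerobic mGAM cultures of four gut strains, grown 27 h at 37 °C from OD 0.1 before 1:1 dilution, extracted with cold acetonitrile/methanol containing 0.1% formic acid and centrifuged. Compounds were present at 20 µM final (sweeteners at 50 µM final). The numbers are fold changes versus plate DMSO controls, each the mean of 2 biological replicates.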

[6] = tested on: Clostridium sporogenes DSM 1664; assay: fold change of Tryptamine concentration vs plate DMSO controls (fold change (ratio)); higher = more amine produced, active = hit call of the paper (significant change in both replicates, either direction)
Outline: as §2

[7] = tested on: Ruminococcus gnavus DSM 108212; assay: as above
Outline: as §2

Escherichia coli IAI1 [8] = assay: fold change of Putrescine concentration vs plate DMSO controls (fold change (ratio)); higher = more amine produced, active = hit call of the paper (significant change in both replicates, either direction)
Outline: as §2

[9] = tested on: Klebsiella aerogenes DSM 30053; assay: as above
Outline: as §2

Escherichia coli IAI1 [10] = assay: fold change of Cadaverine concentration vs plate DMSO controls (fold change (ratio)); higher = more amine produced, active = hit call of the paper (significant change in both replicates, either direction)
Outline: as §2

[11] = tested on: Klebsiella aerogenes DSM 30053; assay: as above
Outline: as §2

[12] = tested on: Ruminococcus gnavus DSM 108212; assay: fold change of 2-Phenylethylamine concentration vs plate DMSO controls (fold change (ratio)); higher = more amine produced, active = hit call of the paper (significant change in both replicates, either direction)
Outline: as §2

Structure (SMILES)	growth [1]	growth (Escherichia coli IAI1 [2])	growth [3]	growth [4]	fold change of Histamine concentration [5]	fold change of Tryptamine concentration [6]	fold change of Tryptamine concentration [7]	fold change of Putrescine concentration (Escherichia coli IAI1 [8])	fold change of Putrescine concentration [9]	fold change of Cadaverine concentration (Escherichia coli IAI1 [10])	fold change of Cadaverine concentration [11]	fold change of 2-Phenylethylamine concentration [12]
CCCCc1ccc2[nH]c(NC(=O)OC)nc2c1 [Parbendazole] (20 µM)	1.04	1.04	1.02	1.25	1.11 (inactive)	0.953 (inactive)	0.998 (inactive)	0.98 (inactive)	1.07 (inactive)	0.981 (inactive)	1.03 (inactive)	1.02 (inactive)
C[C@]12CCC3=C4CCC(=O)C=C4CC[C@H]3[C@@H]1CC[C@@]2(O)CC#N [Dienogest] (20 µM)	0.815	0.536	0.616	0.67	0.945 (inactive)	1.01 (inactive)	1.04 (inactive)	0.979 (inactive)	1 (inactive)	0.993 (inactive)	1 (inactive)	1.02 (inactive)
CC(C)OC(=O)C(C)(C)Oc1ccc(C(=O)c2ccc(Cl)cc2)cc1 [Fenofibrate] (20 µM)	1.12	1.04	1.04	1.36	0.941 (inactive)	1.03 (inactive)	1.05 (inactive)	1.03 (inactive)	0.984 (inactive)	1.03 (inactive)	1.01 (inactive)	1.05 (inactive)
O=C(O)c1cc(=O)c2c(OCC(O)COc3cccc4oc(C(=O)O)cc(=O)c34)cccc2o1 [Cromolyn disodium salt] (20 µM)	1.06	1.05	1.02	1.11	0.943 (inactive)	0.983 (inactive)	1.04 (inactive)	0.994 (inactive)	0.96 (inactive)	0.99 (inactive)	0.979 (inactive)	1.06 (inactive)
O=c1[nH]cnc2c1ncn2[C@@H]1O[C@H](CO)[C@@H](O)[C@H]1O [Inosine] (20 µM)	0.976	1.01	1.01	0.919	1.01 (inactive)	1.06 (inactive)	0.997 (inactive)	1.02 (inactive)	1.02 (inactive)	1.01 (inactive)	0.997 (inactive)	0.963 (inactive)
CCCNCC(O)COc1ccccc1C(=O)CCc1ccccc1 (centres undefined) [Propafenone hydrochloride] (20 µM)	1.01	0.96	1.12	0.759	0.848 (inactive)	1.01 (inactive)	1.03 (inactive)	0.987 (inactive)	0.99 (inactive)	1.05 (inactive)	1.02 (inactive)	1.06 (inactive)
C=CCSCC1Nc2cc(Cl)c(S(N)(=O)=O)cc2S(=O)(=O)N1 (centres undefined) [Althiazide] (20 µM)	1.06	1.11	1.01	1.02	0.981 (inactive)	1.03 (inactive)	1.24 (inactive)	1.21 (inactive)	1.03 (inactive)	1.06 (inactive)	1.12 (inactive)	1.66 (active)
CCCOc1ccc2[nH]c(NC(=O)OC)nc2c1 [Oxibendazol] (20 µM)	0.862	0.999	0.972	0.869	1.04 (inactive)	0.982 (inactive)	1 (inactive)	1 (inactive)	1.02 (inactive)	1 (inactive)	0.987 (inactive)	0.996 (inactive)
CCOC(=O)[C@H](CCc1ccccc1)N[C@@H](C)C(=O)N(CC(=O)O)C1Cc2ccccc2C1 [Delapril Hydrochloride] (20 µM)	1.16	0.976	0.982	1.15	1.04 (inactive)	0.958 (inactive)	0.974 (inactive)	1 (inactive)	1.02 (inactive)	1.01 (inactive)	0.998 (inactive)	0.905 (inactive)
CC(COc1ccccc1)NN (centres undefined) [Phenoxypropazine dihydrochloride] (20 µM)	1.06	0.99	0.988	0.995	1.05 (inactive)	0.619 (active)	1 (inactive)	1.01 (inactive)	1.01 (inactive)	0.965 (inactive)	1.02 (inactive)	1.01 (inactive)
O=C(COc1ccc(Cl)cc1)N1CCN(Cc2ccc3c(c2)OCO3)CC1 [Fipexide hydrochloride] (20 µM)	1.05	0.947	0.961	0.87	1 (inactive)	0.943 (inactive)	0.945 (inactive)	1 (inactive)	1.01 (inactive)	0.953 (inactive)	1.01 (inactive)	0.916 (inactive)
CN(C(=O)CN(CCO)CC(=O)N(C)C(C)(C)Cc1ccccc1)C(C)(C)Cc1ccccc1 [Oxethazaine] (20 µM)	1.23	1.05	1	0.384	0.971 (inactive)	0.918 (inactive)	0.602 (active)	1.1 (inactive)	1 (inactive)	1.01 (inactive)	0.988 (inactive)	0.728 (active)
